From PubChem BioAssay
GPR151 ag – human GPR151 activation. PathHunter beta-arrestin GPR151 cells, luminescence. activation, % at 11.2 µM. 650,000 tested, 1% active; in the data active = activation above about 4.9%;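 also: 0% = median of compound wells and 100% = cells with positive control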
FBW7 activator – human FBW7 E3 ligase activation, primary screen | AlphaScreen FBW7–phospho-cyclin E peptide binding, activator screen | normalized activity (activation), % at 26.1 µM | Q969H0 | 650,000 tested, 0.13% active; in the data active = normalized activity above about 1.9%;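 also: purified mutant Fbw7 with reduced substrate affinity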
Target sequence (Q969H0 whole entry, looked up): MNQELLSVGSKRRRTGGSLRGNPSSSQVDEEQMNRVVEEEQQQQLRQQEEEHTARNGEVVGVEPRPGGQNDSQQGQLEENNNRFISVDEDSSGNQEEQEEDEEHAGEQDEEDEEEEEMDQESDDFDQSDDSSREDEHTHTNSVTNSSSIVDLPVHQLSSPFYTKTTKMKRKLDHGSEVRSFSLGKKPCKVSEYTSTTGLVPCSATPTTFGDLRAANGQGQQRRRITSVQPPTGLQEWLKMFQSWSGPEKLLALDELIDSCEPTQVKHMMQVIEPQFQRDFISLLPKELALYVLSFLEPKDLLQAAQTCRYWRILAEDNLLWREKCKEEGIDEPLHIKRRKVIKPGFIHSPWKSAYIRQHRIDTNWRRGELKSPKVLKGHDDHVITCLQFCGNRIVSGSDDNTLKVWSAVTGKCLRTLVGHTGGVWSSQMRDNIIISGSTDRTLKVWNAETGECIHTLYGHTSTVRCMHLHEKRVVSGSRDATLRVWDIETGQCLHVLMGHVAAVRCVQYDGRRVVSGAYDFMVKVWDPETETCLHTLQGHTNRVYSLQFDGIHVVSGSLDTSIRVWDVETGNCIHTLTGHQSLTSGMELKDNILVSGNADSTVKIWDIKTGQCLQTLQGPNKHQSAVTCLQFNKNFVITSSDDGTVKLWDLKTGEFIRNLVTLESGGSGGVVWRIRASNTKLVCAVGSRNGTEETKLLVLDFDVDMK
TEAD-YAP block – TEAD-YAP interaction inhibition. HEK-TIYL cells, TEAD-Gal4/YAP UAS-luciferase luminescence. inhibition, % at 9.12 µM. 640,000 tested, 1.4% active. AID 1259422; in the data active = inhibition above about 32%;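 also: 0% = median of test compound wells and 100% = reference inhibitor wells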
MITF inh – human MITF inhibition, primary screen; O75030; AlphaScreen MITF homodimerization, bead proximity signal; inhibition, % at 2.6 µM; 650,000 tested, 0.91% active; in the data active = inhibition above about 50%;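 also: 0% = vehicle wells with protein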
The depositor's hits bear a star. Shown are actives, neighbours in structure and some others; about 3.4% of the full set was active somewhere.

SMILES | GPR151 ag | FBW7 activator | TEAD-YAP block | MITF inh
CN(C)Cc1ccc2c(sc3nc4n(c(=O)c32)CCCCC4)c1O | -1 | 0 | 53* | 8
O=C(CCl)Nc1cccc(C(F)(F)F)c1 | 0 | 0 | 34* | -2
CCC(=O)NC(c1ccc(C)cc1)c1ccc2cccnc2c1O (stereo not given) | -1 | -1 | 88* | 28
CCOC(=O)CSc1nc2c(sc(=S)n2-c2ccc(Cl)c(C)c2)c(=O)n1-c1ccccc1OC | 1 | 2.1* | -9 | 25
COc1ccccc1/C=N/N=C1/NC(=O)C(CC(=O)Nc2ccc(Cl)cc2)S1 (stereo not given) | 1 | 0 | 3 | -2
COc1ccccc1NC(C)C(=O)N/N=C/c1cccc(OC)c1O (stereo not given) | 0 | 0 | 16 | 21
NN1C(=O)/C(=C/c2ccc(O)c(Br)c2)SC1=S | -8 | -1 | 33* | 20
CC(=O)N(Cc1cccnc1)Cc1cc2ccccc2[nH]c1=O | 0 | 0 | -2 | -15
COc1ccc(-c2nc3ncnc(NCc4cccc(C(F)(F)F)c4)c3[nH]2)cn1 | 0 | 0 | 54* | 13
Cc1ccc(Nc2nnc(Sc3nnnn3-c3ccccc3)s2)cc1 | -1 | 1 | 53* | 7
CCOC(=O)C(=Cc1ccc(O)cc1)C(=O)OCC | 0 | 0 | 10 | 12
Cc1cc(O)ccc1N/C=C/C(=O)c1ccccc1 | -3 | 0 | 74* | -5
COc1ccc(O)c(C(=O)CC(=O)c2ccccc2)c1 | -5 | 0 | 55* | -8
CCCCC(=O)NC(c1ccccc1OC)c1ccc2cccnc2c1O (stereo not given) | 1 | -2 | 73* | 24
Cc1ccc2c(c1)N(C(=O)N1CCC(C(=O)NCC(C)c3ccccc3)CC1)CC(C)O2 (stereo not given) | 0 | 0 | 10 | 3
COc1ccc(CCNc2cc(C)nc(Oc3ccccc3)n2)cc1 | 3 | 0 | 35* | 19
COc1ccc(/C=C2\SC(=O)NC2=Nc2ccccc2)c(OC)c1 | 2 | 0 | 47* | 13
COc1ccc(-n2nc(C(=O)NCC(=O)N3CCCC3)c3ccccc3c2=O)c(OC)c1 | -1 | 0 | -2 | 17
O=S(=O)(Cc1ccc(Cl)cc1)Nc1ccc2c(c1)OCCO2 | 0 | 0 | 41* | 3
O=C1OC(c2ccc(Cl)cc2Cl)=N/C1=C/c1ccc(Cl)c(Cl)c1 | -1 | 0 | 2 | 5
O=C(Nc1ccc(-c2nc3ccccc3o2)c(O)c1)c1cccc(Cl)c1 | 0 | 0 | 14 | 6
Cc1nn(C)c(C)c1-c1nc(NCCCN2CCCC2=O)c2ncn(-c3ccsc3)c2n1 | -1 | 0 | 56* | 16
O=C1CCCN1CCCNc1nc(Nc2cnccn2)nc2c1ncn2CCN1CCCC1=O | 0 | 0 | 6 | 3
CCOC(=O)C1=CN(Cc2ccc(OC)cc2)C=C(C(=O)OCC)C1c1ccccc1OCc1ccccc1 | 0 | 2.2* | 8 | -20
CCN(CC(=O)Nc1ccc(OC)cc1)CC(=O)Nc1ccc(C(N)=O)cc1 | -1 | 0 | 10 | 1
SMILES | GPR151 ag | FBW7 activator | TEAD-YAP block | MITF inh
COc1ccc(C2=NN(CCC(=O)NCCCOC(C)C)C(=O)CC2)cc1 | -1 | 0 | -6 | -10
COc1ccc(CN2CCCC2)c(OC)c1 | 1 | 0 | 8 | 26
Cc1ccc2cc3c(nc2c1)-c1ccccc1C3 | -10 | 0 | 60* | 9
CCOCCn1cnc2sc(C(=O)Nc3nc4ccccc4s3)c(C)c2c1=O | -2 | 0 | 49* | -6
Cc1onc(-c2ccccc2Cl)c1-c1nc(-c2cccnc2)no1 | -2 | 0 | 58* | 4
CCOC(=O)c1ccc(CNC(=O)c2cc(Cc3ccccc3)no2)o1 | 0 | 0 | -77 | 0
CC(=O)c1ccc2c(c1)C1C=CCC1C(c1ccc(Br)cc1)N2 (stereo not given) | 0 | 1 | 8 | 13
COc1cc(C(=O)Nc2cc(C(=O)Nc3ccccc3SC)ccc2N2CC3CC(C2)c2cccc(=O)n2C3)cc(OC)c1OC (stereo not given) | 1 | 0 | -12 | 12
NC(=O)c1cc(NC(=O)c2nn(Cc3ccccc3)c(=O)c3ccccc23)cc(C(N)=O)c1 | 1 | 0 | -2 | 0
Cc1ccc(Oc2ccc(NC(=O)c3ccncc3)cc2)cc1C | 0 | 0 | 36* | 7
CCN(CC)c1ccc(/C=N/Nc2ccccc2[N+](=O)[O-])c(O)c1 | 1 | 0 | 40* | 2
COc1cc(Br)cc(/C=N/Nc2ccc([N+](=O)[O-])cc2)c1O | 0 | 0 | -21 | -9
O=c1c2cnn(-c3ccccc3)c2nnn1Cc1cccnc1 | 0 | 1.9* | 1 | 14
Cc1cc(C(=O)COC(=O)Cc2ccc(Br)cc2)c(C)n1CC1CCCO1 (stereo not given) | 0 | 0 | 8 | 10
CC(C)[C@H](O)C(=O)N1CCN(c2ccc3[nH]ncc3c2)CC1 | -1 | 0 | 0 | 24
Cc1c(C(=O)OC(C)C)[nH]c2c1C(=O)CC(c1ccccc1)C2 (stereo not given) | 0 | 0 | 51* | 1
CCC[C@@H]1NC(=O)[C@H]2CN(CCC(C)C)CCN2C1=O | -1 | 0 | 6 | -6
O=c1c2sc(=S)n(Cc3ccco3)c2nc(SCc2ccccc2Cl)n1-c1ccccc1 | 3 | 0 | -3 | -6
Cc1ccc(NC(=O)CC2Sc3ccccc3NC2=O)c(C)c1 (stereo not given) | 0 | 0 | 16 | 7
Cc1ccc2oc(-c3ccc(N)cc3O)nc2c1 | -1 | 0 | 41* | -8
O=[N+]([O-])c1ccc2nc(-c3ccc(OC(F)F)cc3)cn2c1 | 1 | 0 | 45* | -4
c1cc(N2CCOCC2)ccc1Nc1nc(Nc2ccc(N3CCOCC3)cc2)c2ncn(C3CCCCC3)c2n1 | -1 | 0 | 7 | 52*
Cc1cc2c(cc1C)NC(c1cc3c(cc1[N+](=O)[O-])OCO3)C1=C(CC(C)(C)CC1=O)N2 (stereo not given) | -1 | 0 | 72* | 4
CCOc1ccc(S(=O)(=O)N(CC(=O)Nc2cc(C)cc(C)c2)c2ccccc2)cc1 | 0 | 0 | 1 | 1
O=S(=O)(NC1c2cccc3cccc(c23)C1N1CCN(C(=S)Nc2ccccc2)CC1)c1ccc(Cl)cc1 (stereo not given) | 0 | 2.4* | -8 | 4
SMILES | GPR151 ag | FBW7 activator | TEAD-YAP block | MITF inh
O=C(CSc1ccsc1[N+](=O)[O-])N1CCN(c2ncccn2)CC1 | 0 | 0 | -10 | -2
CN1CCN(c2ncnc3c2cnn3-c2ccc(Cl)cc2)CC1 | -1 | 0 | 67* | -12
CC(C)(C)c1ccc(C(=O)Nc2ccccc2C(N)=O)cc1 | -4 | 2.1* | 56* | 17
COc1ccc(-c2nc3ccccc3[nH]2)cc1 | -11 | 0 | 50* | -3
CCOCCCNC(=S)N1CCC(NC(=O)c2ccc(C)cc2)CC1 | 1 | 0 | -1 | 1
CCCOCCOC(=O)c1[nH]c2c(c1C)C(=O)CC(c1cccs1)C2 (stereo not given) | 0 | 0 | 56* | 17
O=C(NC1CCCC1)C1CCC(=O)N1C1CCCCC1 (stereo not given) | 4 | 0 | 4 | 4
O=c1oc2ccc(Cl)cc2cc1-c1nnc(NCc2ccc3c(c2)OCO3)s1 | 1 | 0 | 10 | 12
N#C/C(=C\c1ccc(Br)cc1)C(=O)NCCN1CCOCC1 | 0 | 0 | -2 | 4
CCOc1ccc(C(=O)N2CCCC(c3ncncc3-c3ccncc3)C2)o1 (stereo not given) | 3 | 0 | 3 | 10
